Methyltransferases – Primary Screen for Target Class Profiling of Small Molecule Inhibitors of Methyltransferases; purified enzyme, MTase-Glo SAH luminescence; active compounds read low; calls only at 40 µM; hit rate 3.9% among 25,000; call rule not given here
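Each enzyme was reacted with SAM and its substrate, with compounds tested once at 40 uM; SAH formed was read by MTase-Glo luminescence.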
Calls only; – = inactive; + = active, no number; ! = not active in a repeat. Shown is part of a subset that was picked to be rich in hits.

SMILES	Methyltransferases
O=C(/C=C/c1ccc(O)cc1)N[C@@H](Cc1ccc(O)cc1)C(=O)O	–
N#CC(C#N)=C(N)/C(C#N)=C/c1ccc(O)cc1	–
CCN1C(=O)c2cc(C(=O)Nc3cc(C)cc(C)c3)nn2CC1(C)C(=O)NC1CCCC1 (centres undefined)	–
C=C(F)c1sc(CNCCCNc2cc(=O)c3ccccc3[nH]2)c(C)c1Br	+
COc1cc(Nc2c(C#N)cnc3cc(OCCCN4CCN(C)CC4)c(OC)cc23)c(Cl)cc1Cl	+
Nc1nc2c(cnn2CCc2ccccc2)c2nc(-c3ccco3)nn12	+
C=C1C(=O)O[C@@H]2/C=C(\C)CC/C=C(/C=O)[C@H](OC)[C@@H](OC(=O)C(C)C)[C@@H]12	–
O=C(Nc1cccc(Nc2cc(Nc3cccc(C(F)(F)F)c3)ncn2)c1)C1CC1	+
CC1(O)CCC2C(C3C1CCC3(C)O)C2(C)C (centres undefined)	–
Cc1cccc(Cn2nc3n(CCC(C)C)c(=O)c4ccc(C(=O)NCC(C)C)cc4n3c2=O)c1	–
COc1cc(NC(=O)CSc2nnc3n(CCC(C)C)c(=O)c4ccccc4n23)cc(OC)c1	–
Cc1ccc(CNC(=O)CCc2nnc3n(Cc4ccc(Cl)cc4)c(=O)c4ccccc4n23)cc1	–
OC[C@H]1O[C@@H](n2cnc3cncnc32)[C@H](O)[C@@H]1O	+
CC(C)CCn1c(=O)c2ccccc2n2c(SCC(=O)Nc3ccc(F)cc3)nnc12	–
CCCSCCCNC(=O)c1cc2n(n1)CC(C)(C(=O)NCc1ccc(F)cc1)N(C)C2=O (centres undefined)	–
CCc1ccc(CN2C(=O)c3cc(-c4ccco4)nn3CC2(C)C(=O)NCCC(C)C)cc1 (centres undefined)	–
Cc1ccc(CN2C(=O)c3cc4sccc4n3CC2(C)C(=O)NC2CCC(C)CC2)cc1 (centres undefined)	–
CCC(CC)C(c1ccc(Nc2nc3ccccc3s2)cc1)n1cncn1 (centres undefined)	+
COc1cc(C2Oc3c(OC)cc(/C=C/C(=O)OC[C@H]4O[C@@H](OC(C)(C)C(=O)O)[C@H](O)[C@@H](O)[C@@H]4O)cc3C2CO)ccc1O (some centres undefined)	+
CCCn1c(=O)c2ccc(C(=O)NCC(C)C)cc2n2c(=O)n(CC(=O)Nc3cccc(Cl)c3)nc12	–
O=C(CCCCCCC(=O)Nc1ccccc1)NO	–
C=CC(C)(O)CC/C=C(\C)COC1O[C@H](CO)[C@@H](O)[C@H](O)[C@H]1O (some centres undefined)	+
CCOc1ccc(CN2C(=O)c3cc4occc4n3CC2(C)C(=O)NC2CCCC(C)C2C)cc1 (centres undefined)	–
COC(=O)c1cc2n(n1)CC(C)(C(=O)NC1CCC(C)CC1)N(c1ccc(C(C)C)cc1)C2=O (centres undefined)	–
O=C(c1cc(O)c(O)c([N+](=O)[O-])c1)c1ccccc1F	+
SMILES	Methyltransferases
CC(=O)O[C@@H]1[C@@H](CO)O[C@@](CO)(O[C@H]2O[C@H](COC(=O)/C=C/c3ccccc3)[C@@H](O)[C@H](O)[C@H]2O)[C@H]1O	–
CC1(C)CCC2=C(O1)c1ccccc1C(=O)C2=O	+
CC(C)CNC(=O)c1ccc2c(=O)n(C)c3nn(CC(=O)NCc4ccccc4)c(=O)n3c2c1	–
CCN1C(=O)c2cc(C(=O)NCCN3CCOCC3)nn2CC1(C)C(=O)NC1CCCC1 (centres undefined)	–
Cc1cccc(Cn2nc3n(C(C)C)c(=O)c4ccc(C(=O)NC(C)C)cc4n3c2=O)c1	–
CCCn1c(=O)c2cc(F)ccc2n2c(SCC(=O)Nc3ccc(C)cc3Cl)nnc12	–
COc1ccc(CN2C(=O)c3ccc(-c4ccco4)n3CC2(C)C(=O)NCc2ccc(Cl)cc2)c(OC)c1 (centres undefined)	–
CCc1cc2c(cc3n2CC(C)(C(=O)NC2CCC(C)CC2)N(Cc2ccc(OC)cc2)C3=O)s1 (centres undefined)	–
O=C(c1ccnc(-c2ccncc2)c1)N1CCCC1	–
Cn1c(=O)c2ccc(C(=O)NC3CCCCC3)cc2n2c(=O)n(CC(=O)NC(C)(C)C)nc12	–
Cc1cc2[nH]c(=O)[nH]c2cc1S(=O)(=O)Nc1ccccc1	–
O=C(Cn1nc2n(Cc3ccc(F)cc3)c(=O)c3ccccc3n2c1=O)NCc1ccc(Cl)cc1	–
CCCCNC(=O)C1CCc2sc(C(=O)N3CCCCC3)cc2C1 (centres undefined)	–
O=C1CN(Cc2cccc(F)c2)S(=O)(=O)c2ccccc2N1Cc1ccc(Cl)cc1	–
CC(C)CCn1c(=O)c2ccccc2n2c(=O)n(CC(=O)Nc3ccc(Cl)cc3)nc12	–
Cc1ccc(CCNC(=O)CCc2nnc3n(Cc4ccc(F)cc4)c(=O)c4ccccc4n23)cc1	–
CCCN1C(=O)c2c(C(=O)NCc3ccc(F)cc3)ncn2CC1(C)C(=O)NCc1ccc(F)cc1 (centres undefined)	–
CC1(CO)CC(O)C2(C)CCC3(C)C(=CCC4C5(C=O)CCC(OC6OC(C(=O)O)C(O)C(O)C6OC6OC(C(=O)O)C(O)C(O)C6O)C(C)(C)C5CCC43C)C2C1 (centres undefined)	+
CC(C)CCn1c(=O)c2ccccc2n2c(CCC(=O)NCCCN3CCOCC3)nnc12	–
Cc1ccc(CNC(=O)Cn2c(=O)oc3cc(S(=O)(=O)N4CC(C)CC(C)C4)ccc32)cc1 (centres undefined)	–
CCCn1c(=O)c2ccc(C(=O)NC(C)C)cc2n2c(SCc3ccccc3)nnc12	–
Cc1cc(=O)oc2cc(NC(=O)[C@H](CCC(=O)O)NC(=O)[C@H](CC(C)C)NC(=O)[C@H](CC(C)C)NC(=O)OCc3ccccc3)ccc12	+
CS(=O)(=O)c1ccc(-n2nc(C(F)(F)F)cc2-c2ccc(F)cc2)cc1	–
COc1ncccc1-c1cc(-c2c(C)noc2C)c2cncn2c1	–
COC(=O)c1ncn2c1C(=O)N(Cc1ccc(OC)cc1OC)C(C)(C(=O)NC1CCCCC1)C2 (centres undefined)	–
SMILES	Methyltransferases
O=C(Cn1nc2n(Cc3ccccc3)c(=O)c3ccccc3n2c1=O)Nc1cccc(F)c1	–
c1ccc(Cn2c(-c3ccc(OCC(C4CCNCC4)n4c(-c5ccccc5)nc5ccccc54)cc3)nc3ccccc32)cc1 (centres undefined)	+
COc1ccc(C)cc1NS(=O)(=O)c1cc2[nH]c(=O)[nH]c2cc1Cl	–
Cc1ccc(Cn2nc3n(C(C)C)c(=O)c4ccc(C(=O)NC5CCCCC5)cc4n3c2=O)cc1	–
CC1=CC(=O)[C@@]2(C(C)C)C[C@@H]12	+
Clc1ccc(-c2nnn3c2nc(NCCc2c[nH]c4ccccc24)c2ccccc23)cc1	–
Cc1nc2ccccc2n1CCNS(=O)(=O)c1cccc(Cl)c1	–
CCCC1c2ccc(C)n2CCN1C(=O)Nc1cc(C)ccc1OC (centres undefined)	–
Cc1ccc(C)c(N2CCN(C(=O)c3ccc4c(=O)nc5c(-c6ccccc6F)n[nH]n5c4c3)CC2)c1	–
CCC(C)NC(=O)c1ccc2c(=O)n(Cc3ccccc3)c3nn(Cc4ccc(F)cc4)c(=O)n3c2c1 (centres undefined)	–
CC(C)OCCCN1C(=O)c2ccc(-c3ccccc3)n2CC1(C)C(=O)NC1CCCCC1 (centres undefined)	–
Cc1ccc(CNS(=O)(=O)c2cc3c(cc2Cl)n(C)c(=O)n3C)cc1	–
Oc1ccc(C2CNCc3sccc32)cc1O (centres undefined)	+
CC1(C(=O)NC2CCCCCC2)Cn2nc(-c3ccco3)cc2C(=O)N1Cc1ccc2c(c1)OCO2 (centres undefined)	–
